Compound activity as filed in PubChem.
ROMK mod – human ROMK K+ channel modulation, primary screen. P48048. Tet-inducible ROMK, thallium flux fluorescence; actives lie on both sides. B-score at 10 µM. 130,000 tested, 2% active. AID 1918;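 active = signal ratio slope over the read window, or its plate-corrected B-score, at least 3 SD from the plate mean, either direction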;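 note: B-score of the F/F0 ratio slope over 7 to 12 s after thallium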
Target sequence (P48048 whole entry, looked up): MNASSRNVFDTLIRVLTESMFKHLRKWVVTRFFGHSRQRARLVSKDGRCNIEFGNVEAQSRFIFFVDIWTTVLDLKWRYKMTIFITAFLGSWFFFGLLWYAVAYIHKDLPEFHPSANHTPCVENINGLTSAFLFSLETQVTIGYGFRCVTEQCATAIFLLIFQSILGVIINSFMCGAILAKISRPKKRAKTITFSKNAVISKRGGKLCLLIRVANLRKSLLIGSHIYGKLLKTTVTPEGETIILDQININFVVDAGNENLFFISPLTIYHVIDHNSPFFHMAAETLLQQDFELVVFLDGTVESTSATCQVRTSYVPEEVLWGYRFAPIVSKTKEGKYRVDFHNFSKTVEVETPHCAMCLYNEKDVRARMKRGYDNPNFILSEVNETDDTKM
S1P3 antagonist – S1P3 (human) receptor antagonism. AID 485. 170,000 tested, 0.27% active. Q99500. inhibition, % at 4.98 µM. CHO S1P3 NFAT-BLA reporter, FRET fluorescence, antagonist mode;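 active = inhibition above the plate cutoff, the mean inhibition of test wells on that plate plus 3 SD, cut at about 28% in these data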;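 note: cells challenged with S1P at its EC80 of 0.8 µM; blue over green emission ratio from cleaved BLA substrate after 4 h stimulation; 0% = S1P-stimulated wells and 100% = unstimulated DMSO-only wells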
S1P4 antagonist – antagonists of human S1P4 receptor. S1P4-expressing cells, antagonist mode, reporter read-out. inhibition, % at 4.98 µM. 220,000 tested, 0.26% active. O95977; in the data active = inhibition above about 29%;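 note: 0% = wells stimulated with agonist and 100% = vehicle wells without agonist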
KCC2 mod – modulators of human KCC2 chloride dependent transport; KCC2 cells, thallium flux FluoZin-2 fluorescence; B-score of Tl+ flux slope (higher = more flux/activation; lower = inhibition) at 10 µM; 190,000 tested, 2.2% active; AID 1456;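 active = thallium flux slope and its plate-corrected score both differing from the plate sample mean at a set confidence after two filtering rounds, in either direction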;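 note: slope of fluorescence scaled to starting intensity during 10 to 20 s after thallium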
S1P4 agonist – agonists of human S1P4 receptor; 220,000 tested, 0.35% active; AID 1509; S1P4-expressing cell line, agonist reporter assay; activation, % at 4.98 µM; O95977; in the data active = activation above about 11%;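 note: 0% = DMSO vehicle and 100% = reference agonist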
RAM network inh – blocks the yeast RAM network. S. cerevisiae dse1pr::URA3 reporter, 5-FOA growth OD615, 2 d; analog-sensitive cbk1-as2 kinase mutant strain. inhibition, % at 50 µM. 190,000 tested, 1.8% active. AID 868;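 active = inhibition above a set limit, 3 SD over mean compound inhibition, cut at about 8.4% in these data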;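 note: 0% = DMSO-only wells with no growth and 100% = 10 µM 1-NA-PP1 full growth; inhibition rescues growth on 5-FOA so higher OD means more RAM inhibition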
ROMK retest – human ROMK channel modulation, retest confirmation. shares compounds with ROMK mod. ROMK thallium flux, fluorescence ratio; hits give low values. normalized thallium flux (F/F0 slope) at 10 µM. 3,000 tested, 54% active;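 active = Flux at 10 µM at least 3 SD below or above vehicle control mean in one or both replicates; inconclusive = no clear call, values can overlap the other calls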
* = called active by the depositor; ? = inconclusive; / = no result shown. This is a sample that favours compounds with a hit; in the whole collection about 5.1% have one here.

SMILES	ROMK mod	S1P3 antagonist	S1P4 antagonist	KCC2 mod	S1P4 agonist	RAM network inh	ROMK retest
Cn1c(SCC(=O)NC(=O)Nc2ccccc2)nnc1-c1ccncc1	-0.749	-6.7	-12.4	0.646	-0.2	/	/
O=C(/C=C/c1cccc(F)c1)c1ccc(N2CCOCC2)cc1	/	-1.1	16.3	-0.712	0.1	/	/
CCOC(=O)c1cc(C(=O)NC(C)c2ccccc2)c(C)[nH]c1=O (stereo not given)	0.621	1.7	5.4	0.13	-1.9	1.9	/
COc1ccc(-c2cc(C(F)(F)F)nc(N3CCN(C)CC3)n2)cc1	0.53	/	10.3	/	-5.3	1.2	/
COc1ccc(OC)c(S(=O)(=O)n2nnc3cc(Cl)ccc32)c1	0.698	17.5	5.1	-0.184	0.7	-0.7	/
Cc1cc(C)n(-c2cc(N3CCN(C(=O)c4ccccc4C)CC3)ccc2[N+](=O)[O-])n1	/	/	-16.6	/	-1.0	/	/
COc1ccccc1OCC(O)Cn1c(=N)n(Cc2ccccc2)c2ccccc21 (stereo not given)	-7.83*	/	8.2	-0.101	-0.5	1.9	0.0479*
COc1cc(/C=N/N(C)S(=O)(=O)c2ccc(C)cc2)cc([N+](=O)[O-])c1O	/	0.6	-8.8	-0.15	0.0	/	/
COCCNC(=O)/C(C#N)=C/c1cccc(/C=C(\C#N)C(=O)NCCOC)c1	/	-22.0	-29.6	-0.0651	0.3	2.3	0.0373*
O=c1[nH]c(C(F)(F)F)nc2c1nnn2Cc1ccccc1F	3.41*	/	-9.0	-0.463	1.0	0.3	0.0775
CCOc1cc(C(=O)Nc2ccc(N3CCOCC3)cc2)cc(Br)c1OC	3.82*	5.7	-0.9	-0.0811	2.0	4.9	0.0806
CN(/C=C/C(=C\C=[N+](C)c1ccccc1)OCCCS(=O)(=O)[O-])c1ccccc1	-3.12*	-13.9	8.6	-0.0162	0.5	3.1	0.0607*
COC(=O)c1ccc(/C=N/Nc2nc(N3CCCCC3)nc(N3CCCCC3)n2)cc1	-1.01	-13.3	-7.5	2.24	2.2	1.3	/
O=C(OCC(=O)N1CCOCC1)c1cccc(S(=O)(=O)N2CCCc3ccccc32)c1	/	-5.8	-34.6	-0.0181	-0.7	/	/
O=C(C[n+]1cc(-c2ccc(Br)cc2)n2c1CCCCC2)c1ccccc1	-2.98*	4.3	-2.4	0.0517	1.1	2.0	0.0678*
COc1cccc(NC(=O)Cn2c(=O)n(CCC(=O)NC3CCN(Cc4ccccc4)CC3)c(=O)c3ccccc32)c1	/	-1.3	-12.8	-0.685	0.2	/	/
C/C(=N\Nc1nc(C(=O)O)cs1)c1ccccc1	/	-17.3	21.1	0.737	-1.6	3.0	0.0769
CCCCOc1ccc(CSCCN=C(N)N)cc1	-3.39*	-23.4	7.8	0.461	-0.7	2.7	0.0539*
C=CCn1c(N)c(C(=O)NCC2CCCO2)c2nc3ccccc3nc21 (stereo not given)	/	-22.7	-0.4	/	0.5	0.0	0.0657*
COc1cc2c(cc1NC(=O)CN(C)Cc1ccc(OC)c(OC)c1)oc1ccccc12	/	14.4	-8.8	0.402	1.1	-0.5	/
CC1CCN(CCCn2c(=S)[nH]c3ccccc3c2=O)CC1	/	13.9	-14.1	0.594	0.1	0.6	/
CCN1CCN(c2cc(C)c3cc(NC(=S)N4CCCC(C)C4)ccc3n2)CC1 (stereo not given)	-0.41	4.7	-13.9	1.02	1.8	1.5	/
COc1ccccc1C1SCCN1S(=O)(=O)c1cccc(C(F)(F)F)c1 (stereo not given)	-4.34*	-0.6	12.6	-1.5	-0.6	3.4	0.0658*
CCOc1ccc(CCNc2nc3ccccc3n3cnnc23)cc1OCC	/	-1.8	-3.7	-0.607	0.0	/	/
CCOC(=O)C(C)Oc1cccc2c(=O)n(CC(=O)NCc3ccco3)ccc12 (stereo not given)	/	11.9	-12.1	0.014	-3.9	1.3	0.0862
CCN1CCc2c(C#N)c(N3CCCCC3)nc(NCc3ccccc3)c2C1	-2.57*	/	15.2	0.663	-1.2	1.2	0.0655*
O=C(CSc1ncnc2c1cnn2-c1ccccc1)Nc1ccccc1	1.27	-24.0	-2.5	/	0.1	1.9	/
CCC(C)NC(=S)NNC(=O)c1ccc(C(C)(C)C)cc1 (stereo not given)	/	/	-21.5	0.071	-2.3	3.0	?
Cc1cccc(OCCCN2CCCCCC2)c1	3.19*	10.6	6.2	0.256	0.9	-0.3	0.0734
CCCCc1nc2ccccc2c(NC(=O)CNC(C)(C)C)c1CCC	-2.79*	/	14.2	-0.473	-0.6	2.2	0.0547*
